Experiment [1] addresses Luciferin 4-monooxygenase (Photinus pyralis) (UniProt P08659). As to the kind of experiment: qHTS assay to identify small molecule inhibitors of firefly luciferase (AID 1224835). Note: nearly all actives have a fitted effect of over 25% in size. The method in brief: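 Inhibition of purified Photinus luciferase is measured by luminescence. Substrate levels (D-luciferin, ATP) sit at their KM values. Each compound is tested in a concentration series.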
For orientation: Quantitative high-throughput screening tests each substance at several concentrations.

Experiment [2] in a line: qHTS assay to identify small molecule agonists of the constitutive androstane receptor (CAR) signaling pathway - cell viability counter screen (AID 1224836). Note: nearly all actives have a fitted effect of over 45% in size. The procedure, abridged:
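Double-stable HepG2 hepatoma cells (hCAR plus CYP2B6-2.2kb) are treated for 23 h at 37 C with test compounds in 15-point concentration series. PK11195 at 0.75 uM final is co-added. Cell viability is quantified by CellTiter-Fluor.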

Experiment [3] in a line: qHTS assay to identify small molecule antagonists of the constitutive androstane receptor (CAR) signaling pathway - cell viability counter screen (AID 1224837). Note: nearly all actives have a fitted effect of over 45% in size. The procedure, abridged:
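Cells are seeded, rested 4 hr at 37 C/5% CO2, dosed with compound (15-point series) and 50 nM CITCO, incubated a further 23 hr, and then CellTiter-Fluor reagent is added before fluorescence is read. The line is HepG2 with stable hCAR and CYP2B6-2.2kb.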

Experiment [4] concerns the target Nuclear receptor subfamily 1 group I member 3 (Homo sapiens) (UniProt Q14994). Put plainly: qHTS assay to identify small molecule antagonists of the constitutive androstane receptor (CAR) signaling pathway (AID 1224838).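 Note: HepG2 cells stably expressing hCAR with CYP2B6 luciferase reporter stimulated by CITCO; nearly all actives have a fitted effect of over 40% in size.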 The method in brief:
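Luminescence from a CYP2B6-2.2kb promoter reporter in hCAR-expressing HepG2 cells reflects CAR signaling. Cells received compounds at 15 concentrations and 50 nM CITCO (final), then incubated 24 h at 37 C/5% CO2.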

The target is the same in experiment [5]. Put plainly: qHTS assay to identify small molecule agonists of the constitutive androstane receptor (CAR) signaling pathway (AID 1224839). Note: nearly all actives have a fitted effect of over 15% in size. The procedure, abridged: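 Readout: firefly luciferase luminescence via ONE-Glo. System: HepG2 double-stable for hCAR and CYP2B6-2.2kb. Conditions: 15-point compound titration, PK11195 at 0.75 uM final, 24 h incubation.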

Experiment [6] is described as follows: qHTS assay to identify small molecule antagonists of the estrogen related receptor signaling pathway with the pleiotropic PPARgamma coactivator (PGC) from Tox21 10K library - cell viability counter screen (AID 1224840; active = well fitted cell-killing curve with a large enough effect in the repeat runs, not every such curve was filed as active; note: nearly all actives have a fitted effect of over 40% in size). The method in brief: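 Cell viability is measured by CellTiter-Fluor fluorescence in PGC/ERR cells that receive compounds after a 6-hour attachment period and are then incubated 17.5 hours at 37 C.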

Experiment [7] is described as follows: qHTS assay to identify small molecule agonists of the estrogen related receptor signaling pathway with the pleiotropic PPARgamma coactivator (PGC) from Tox21 10K library (AID 1224842). Note: nearly all actives have a fitted effect of over 15% in size. The procedure, abridged:
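Luminescence from One-Glo (30 min, room temperature) measured after PGC/ERR cells had 18 h at 37 C with pinned compound (23 nL in DMSO). Cells had been seeded at 2,000 per well and pre-incubated 6 h.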

Experiment [8] deals with Thyrotropin receptor (Homo sapiens) (UniProt P16473). As to the kind of experiment: qHTS assay to identify small molecule agonists of the thyroid stimulating hormone receptor (TSHR) signaling pathway (AID 1224843; calls by dose curve; note: nearly all actives have a fitted effect of over 45% in size). The method in brief:
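Agonist activity read as cAMP rise via d2/cryptate HTRF competition, 1 h room-temperature detection, in HEK293 cells expressing TSHR. Fifteen-point titrations, each run in triplicate, with a 30 min room-temperature incubation beforehand.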

Experiment [9] can be described thus: qHTS assay to identify small molecule agonists of the hypoxia (HIF-1) signaling pathway - cell viability counter screen (AID 1224844; calls by dose curve; note: nearly all actives have a fitted effect of over 50% in size). The procedure, abridged: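 Viability counter screen: HRE-bla ME-180 cells plated 5 hrs before compound addition, treated 17 hrs at 37C and 5% CO2, then CellTiter-Glo added after the FRET reporter read; luminescence after 30 min.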

Experiment [10] can be described thus: qHTS assay to identify small molecule antagonists of the estrogen related receptor (ERR) signaling pathway from Tox21 library - cell viability counter screen (AID 1224834). Note: nearly all actives have a fitted effect of over 30% in size. The method in brief: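 Compounds in DMSO were pinned onto ERR cells that had been incubated for 6 h, and the plates were held at 37 C for 17.5 h. CellTiter-Fluor reagent was then added and fluorescence was measured after 30 min.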

Where “and” joins values, the source holds several entries; their conditions need not be identical. Equal values may be shown once. Records with an inconclusive call do not appear. Some structures have more than one record in an assay (separate samples or runs), and their calls can disagree. Calls of active or inactive are those of the source. Unless noted, calls come from the whole dose curve; as a rule, active = well fitted curve in the direction sought with a large enough effect in the repeat runs; inconclusive = weak or mixed curves; inactive = no such curve, though single readings can be large; an effect the other way counts as inactive or inconclusive.
Potency is the fitted concentration of half-maximal effect.

Sequence of Luciferin 4-monooxygenase (Photinus pyralis) (P08659 whole entry, looked up): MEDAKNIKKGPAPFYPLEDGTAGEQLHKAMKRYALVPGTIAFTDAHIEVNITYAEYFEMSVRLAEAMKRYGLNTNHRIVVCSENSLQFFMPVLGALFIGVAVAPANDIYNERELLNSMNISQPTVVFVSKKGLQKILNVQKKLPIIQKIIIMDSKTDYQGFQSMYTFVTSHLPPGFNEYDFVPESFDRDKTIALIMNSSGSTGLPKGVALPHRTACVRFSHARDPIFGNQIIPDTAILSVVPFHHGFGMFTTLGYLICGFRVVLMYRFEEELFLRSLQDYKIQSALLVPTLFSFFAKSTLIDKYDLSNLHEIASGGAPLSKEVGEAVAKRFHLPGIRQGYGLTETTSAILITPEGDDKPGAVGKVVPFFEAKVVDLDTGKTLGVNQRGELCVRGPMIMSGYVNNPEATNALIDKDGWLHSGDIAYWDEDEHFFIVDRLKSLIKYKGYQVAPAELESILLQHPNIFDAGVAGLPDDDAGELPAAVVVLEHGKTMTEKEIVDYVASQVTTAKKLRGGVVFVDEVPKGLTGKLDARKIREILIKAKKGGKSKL
Sequence of Nuclear receptor subfamily 1 group I member 3 (Homo sapiens) (Q14994 whole entry, looked up): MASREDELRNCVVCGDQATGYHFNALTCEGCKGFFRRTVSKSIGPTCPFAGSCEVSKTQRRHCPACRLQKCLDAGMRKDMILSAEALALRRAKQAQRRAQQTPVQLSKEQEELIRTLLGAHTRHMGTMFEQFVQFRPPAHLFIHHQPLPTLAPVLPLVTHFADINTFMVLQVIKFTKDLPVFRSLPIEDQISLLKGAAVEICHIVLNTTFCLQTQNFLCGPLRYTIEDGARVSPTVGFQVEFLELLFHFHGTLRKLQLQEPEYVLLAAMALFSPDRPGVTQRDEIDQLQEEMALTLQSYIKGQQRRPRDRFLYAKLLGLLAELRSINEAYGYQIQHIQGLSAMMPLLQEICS
Sequence of Thyrotropin receptor (Homo sapiens) (P16473 whole entry, looked up): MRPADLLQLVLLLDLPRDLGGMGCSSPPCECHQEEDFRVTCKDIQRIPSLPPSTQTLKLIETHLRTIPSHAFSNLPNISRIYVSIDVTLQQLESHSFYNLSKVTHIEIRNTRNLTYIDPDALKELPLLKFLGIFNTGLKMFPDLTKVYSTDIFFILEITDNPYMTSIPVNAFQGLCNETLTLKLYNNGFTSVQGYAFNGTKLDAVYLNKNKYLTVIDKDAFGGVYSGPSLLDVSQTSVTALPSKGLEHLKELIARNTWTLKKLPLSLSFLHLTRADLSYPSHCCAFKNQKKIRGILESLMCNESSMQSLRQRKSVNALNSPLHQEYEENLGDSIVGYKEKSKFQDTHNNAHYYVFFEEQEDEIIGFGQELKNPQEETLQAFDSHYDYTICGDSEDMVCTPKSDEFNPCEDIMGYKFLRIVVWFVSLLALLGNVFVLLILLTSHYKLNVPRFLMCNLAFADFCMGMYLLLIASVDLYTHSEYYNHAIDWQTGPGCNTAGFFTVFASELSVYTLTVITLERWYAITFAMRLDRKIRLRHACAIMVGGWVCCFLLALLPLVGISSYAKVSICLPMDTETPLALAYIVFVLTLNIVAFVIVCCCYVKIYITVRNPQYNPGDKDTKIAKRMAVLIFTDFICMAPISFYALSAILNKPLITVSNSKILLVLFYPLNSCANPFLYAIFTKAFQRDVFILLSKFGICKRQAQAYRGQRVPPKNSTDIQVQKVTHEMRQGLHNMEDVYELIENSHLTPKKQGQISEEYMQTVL

Consider `O=c1[nH]cnc2c1ncn2[C@H]1CC[C@@H](CO)O1`, for which the Potency entry in experiment [1], in experiment [2], in [3], in experiment [4], in experiment [5] and in [6] was “inactive” each time. The Potency entry in [7], in [8] and in experiment [9] was “inactive” throughout.

Take `Cc1c(C(=O)O)c(O)cc2c1C(=O)c1c(O)c([C@@H]3O[C@H](CO)[C@@H](O)[C@H](O)[C@H]3O)c(O)c(O)c1C2=O`: the Potency in experiment [10] is 33.5 µM (active) and 27.3 µM (active); in experiment [1], 34.7 µM (active) and 35.6 µM (active) and 17.4 µM (active). The Potency entry in [6] and in experiment [9] was “inactive” throughout.

As for `O=C1NS(=O)(=O)c2ccccc21`, the Potency result in experiment [10], in [2], in [3], in experiment [6], in [8] and in experiment [9] was “inactive” in each case.

As for `CC(C)NCC(O)c1ccc(O)c(O)c1` (stereo unspecified), the Potency result in experiment [10], in [2], in [6] and in [9] was “inactive” in each case. Further, the Potency in experiment [7] was 5.4 nM (active) and 8.6 nM (active) and inactive; in experiment [8], 7.6 nM (active) and 4.9 nM (active) and 11.9 nM (active).

Turning to `CCCCC(CC)C(=O)O` (stereo unspecified), the Potency result in [1], in [2], in [3], in [6], in [8] and in experiment [9] was “inactive” in each case.

As to `CC12CCC(CC1)C(C)(C)O2`, the Potency result in experiment [10], in experiment [1], in experiment [2], in experiment [6], in experiment [8] and in [9] was “inactive” each time.

For `CC(=O)Nc1c(I)c(NC(C)=O)c(I)c(C(=O)O)c1I`, the Potency result in experiment [10], in experiment [2], in experiment [3], in [6], in experiment [8] and in [9] was “inactive” in each case.

As to `CN(N=O)C(=O)N[C@@H]1[C@@H](O)[C@H](O)[C@@H](CO)O[C@@H]1O`, the Potency result in experiment [1], in [2], in [3], in experiment [4], in [5] and in experiment [6] was “inactive” in each case. Moreover, the Potency result in experiment [8] and in experiment [9] was “inactive” throughout.

On to `CC(=O)CC(c1ccccc1)c1c(O)c2ccccc2oc1=O` (stereo unspecified), for which the Potency entry in experiment [10], in [2], in [6] and in experiment [9] was “inactive” throughout.

With `NS(=O)(=O)O`, the Potency entry in experiment [1], in experiment [2], in experiment [3], in [4], in experiment [6] and in [9] was “inactive” throughout.

For `COc1ccc(C(Cl)=C(c2ccc(OC)cc2)c2ccc(OC)cc2)cc1`, the Potency result in experiment [1], in [2], in experiment [3], in [4], in experiment [5] and in experiment [6] was “inactive” in each case. For the same compound, the Potency result in experiment [7] and in experiment [9] was “inactive” throughout.

On to `CCc1nc(N)nc(N)c1-c1ccc(Cl)cc1`, for which the Potency result in [1], in experiment [2], in experiment [3], in [5], in [6] and in experiment [9] was “inactive” each time. For the same compound, the Potency in experiment [4] is 1.75 µM (active) and 3.06 µM (active).

`O=C1NC(=O)C(c2ccccc2)(c2ccccc2)N1`: the Potency entry in experiment [1], in experiment [2], in [3], in experiment [4], in experiment [5] and in [6] was “inactive” throughout. The Potency result in experiment [8] and in experiment [9] was “inactive” throughout.

For `NS(=O)(=O)c1cc2c(cc1Cl)NCNS2(=O)=O`, the Potency entry in [1], in experiment [2], in [3], in experiment [6], in experiment [7] and in [8] was “inactive” each time. Besides, the Potency entry in experiment [9] is “inactive”.

Turning to `CCCC[P+](CCCC)(CCCC)CCCC`, the Potency result in [10], in [2], in experiment [4], in experiment [5], in experiment [6] and in [8] was “inactive” in each case. Moreover, the Potency entry in experiment [9] is “inactive”.

`O=C(O)c1ccccc1`: the Potency entry in [1], in [2], in experiment [3], in [4], in experiment [5] and in experiment [6] was “inactive” in each case. Further, the Potency entry in experiment [8] and in experiment [9] was “inactive” throughout.

In the case of `O=C(Nc1ncc([N+](=O)[O-])s1)c1cccs1`, the Potency is 13.3 µM (active) in [10], 3.09 µM (active) in experiment [1], 1.33 µM (active) in [5] and 841 nM (active) in experiment [7]. Moreover, the Potency entry in experiment [4], in [6], in experiment [8] and in [9] was “inactive” each time.

In the case of `Cc1cccc(C)c1`, the Potency result in experiment [1], in [2], in experiment [3], in experiment [4], in experiment [5] and in experiment [6] was “inactive” each time. The Potency result in [7], in experiment [8] and in experiment [9] was “inactive” throughout.

With `Nc1c(N=Nc2ccc(-c3ccc(N=Nc4cc(S(=O)(=O)O)c5ccccc5c4N)cc3)cc2)cc(S(=O)(=O)O)c2ccccc12`, the Potency in [1] was 39.9 µM (active); in [2], 27.3 µM (active); in experiment [3], 24.3 µM (active); in experiment [4], 27.3 µM (active); in experiment [6], 21.7 µM (active). Besides, the Potency result in experiment [5] and in [7] was “inactive” in each case.

Turning to `COc1ccc(CN(CCN(C)C)c2ccccn2)cc1`, the Potency entry in experiment [1], in [2], in [3] and in experiment [6] was “inactive” in each case.

On to `O=C1OC2(c3ccccc31)c1cc(Br)c(O)c(Br)c1Oc1c2cc(Br)c(O)c1Br`, for which the Potency was 28.7 µM (active) and 36.6 µM (active) in experiment [1]; 7.81 µM (active) and 25 µM (active) in [3]. The Potency entry in experiment [4], in experiment [5] and in experiment [9] was “inactive” in each case.

Take `CCCCCCCCCCCCCCCC[N+](C)(C)Cc1ccccc1`: the Potency result in [1], in [2], in [4], in experiment [5] and in experiment [7] was “inactive” in each case. Moreover, the Potency in experiment [6] was 63.1 µM (active) and 49.4 µM (active) and inactive; in [9], “inactive and 44.4 µM (active)”.

The values are drawn from PubChem BioAssay (Tox21).
